# Experiments:
# Assay in all cases: DAPPL (digital affinity profiling via proximity ligation, sequencing); 10 mM Tris-HCl pH 7.5, 50 mM NaCl, 1 mM DTT, 4% glycerol, room temperature, 30 min; GST-TFs on glutathione beads, 16-mer random dsDNA library, 0.1% formaldehyde crosslink after washing; high values mean tight binding
# Details in all cases: protein: recombinant; tags: N-terminal GST; dsDNA, one strand shown
# [1] = target: T1, FLI1 (Homo sapiens, UniProt Q01543 1-452)
# T1 sequence: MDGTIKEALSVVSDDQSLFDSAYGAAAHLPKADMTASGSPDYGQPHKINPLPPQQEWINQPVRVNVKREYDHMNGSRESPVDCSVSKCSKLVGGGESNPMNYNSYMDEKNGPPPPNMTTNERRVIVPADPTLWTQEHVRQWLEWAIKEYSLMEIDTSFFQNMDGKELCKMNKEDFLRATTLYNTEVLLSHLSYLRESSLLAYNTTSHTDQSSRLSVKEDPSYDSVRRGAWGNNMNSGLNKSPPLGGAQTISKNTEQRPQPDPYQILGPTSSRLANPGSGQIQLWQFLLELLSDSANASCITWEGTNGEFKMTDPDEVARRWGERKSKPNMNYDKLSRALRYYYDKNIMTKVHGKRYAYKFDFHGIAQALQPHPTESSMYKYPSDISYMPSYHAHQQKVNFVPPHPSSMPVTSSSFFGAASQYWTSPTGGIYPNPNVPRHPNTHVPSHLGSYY
# Method in brief: (§1)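 Sequencing on an Illumina NextSeq500 followed washing, crosslinking with 0.1% formaldehyde, proximity ligation (BsaI/T4 ligase, 1 h, 37 °C) and PCR amplification of pools that had been incubated for 30 min at room temperature with 200 nmole of a random double-stranded 16-mer DNA library in Tris/NaCl/DTT/glycerol buffer. Each pool held DNA-barcoded human transcription factors, expressed in yeast as GST fusions and captured on glutathione beads, plus a tag-only sample. Binding signal is a hexamer's read frequency for a factor divided by its frequency in the tag-only sample.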
# [2] = target: T2, ELK1 (Homo sapiens, UniProt P19419 1-428)
# T2 sequence: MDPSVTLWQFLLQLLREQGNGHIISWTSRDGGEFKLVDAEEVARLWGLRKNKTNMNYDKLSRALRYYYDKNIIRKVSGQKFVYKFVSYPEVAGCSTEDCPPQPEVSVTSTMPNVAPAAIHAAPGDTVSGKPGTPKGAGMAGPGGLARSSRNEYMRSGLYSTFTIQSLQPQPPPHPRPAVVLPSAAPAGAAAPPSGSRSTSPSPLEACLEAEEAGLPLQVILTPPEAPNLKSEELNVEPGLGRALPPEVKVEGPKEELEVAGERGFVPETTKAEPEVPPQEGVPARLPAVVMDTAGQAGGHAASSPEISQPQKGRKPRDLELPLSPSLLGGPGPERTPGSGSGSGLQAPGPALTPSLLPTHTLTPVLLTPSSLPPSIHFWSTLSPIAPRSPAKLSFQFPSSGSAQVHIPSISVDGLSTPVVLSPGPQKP
# Method in brief: as §1
# [3] = target: T3, GABPA (Homo sapiens, UniProt Q06546 1-454)
# T3 sequence: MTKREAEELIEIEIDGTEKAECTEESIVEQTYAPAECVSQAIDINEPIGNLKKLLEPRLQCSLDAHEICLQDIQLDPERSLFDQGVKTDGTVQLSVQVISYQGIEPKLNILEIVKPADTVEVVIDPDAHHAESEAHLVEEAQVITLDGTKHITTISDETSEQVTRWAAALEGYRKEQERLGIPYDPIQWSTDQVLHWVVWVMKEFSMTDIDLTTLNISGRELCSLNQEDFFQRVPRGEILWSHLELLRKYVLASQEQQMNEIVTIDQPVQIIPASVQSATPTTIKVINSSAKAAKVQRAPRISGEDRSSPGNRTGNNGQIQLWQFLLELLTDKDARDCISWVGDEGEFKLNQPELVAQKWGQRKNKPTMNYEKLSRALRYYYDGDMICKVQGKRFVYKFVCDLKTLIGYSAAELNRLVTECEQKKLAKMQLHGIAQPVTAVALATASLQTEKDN
# Method in brief: as §1
# [4] = target: T4, ERG (Homo sapiens, UniProt P11308 1-479)
# T4 sequence: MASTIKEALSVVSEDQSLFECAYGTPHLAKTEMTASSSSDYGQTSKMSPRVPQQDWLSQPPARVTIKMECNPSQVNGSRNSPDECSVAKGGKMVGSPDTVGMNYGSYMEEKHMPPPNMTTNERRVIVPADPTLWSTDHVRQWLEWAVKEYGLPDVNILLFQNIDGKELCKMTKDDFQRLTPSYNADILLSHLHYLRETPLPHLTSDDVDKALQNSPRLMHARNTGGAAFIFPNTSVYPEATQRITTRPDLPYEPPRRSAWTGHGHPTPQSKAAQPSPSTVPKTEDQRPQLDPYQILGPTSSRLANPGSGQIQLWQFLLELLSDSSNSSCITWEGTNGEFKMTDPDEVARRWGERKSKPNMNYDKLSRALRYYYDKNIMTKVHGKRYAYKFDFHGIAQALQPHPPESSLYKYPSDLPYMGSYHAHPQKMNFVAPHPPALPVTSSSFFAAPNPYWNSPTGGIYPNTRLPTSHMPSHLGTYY
# Method in brief: as §1
# [5] = target: ELF1 (Homo sapiens, UniProt P32519 1-619)
# Method in brief: as §1
# [6] = target: T5, EHF (Homo sapiens, UniProt Q9NZC4 1-300)
# T5 sequence: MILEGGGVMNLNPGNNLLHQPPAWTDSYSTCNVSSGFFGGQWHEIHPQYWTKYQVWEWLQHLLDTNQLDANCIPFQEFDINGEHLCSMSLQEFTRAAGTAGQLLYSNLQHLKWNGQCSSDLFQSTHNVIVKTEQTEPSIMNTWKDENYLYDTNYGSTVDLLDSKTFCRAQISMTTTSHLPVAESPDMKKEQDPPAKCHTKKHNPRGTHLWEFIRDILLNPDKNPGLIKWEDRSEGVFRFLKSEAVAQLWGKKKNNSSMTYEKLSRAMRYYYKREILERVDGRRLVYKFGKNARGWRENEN
# Method in brief: as §1
# [7] = target: SPI1 (Homo sapiens, UniProt P17947 1-270)
# Method in brief: as §1
# [8] = target: SPIB (Homo sapiens, UniProt Q01892 1-262)
# Method in brief: as §1
# [9] = target: T6, ELK3 (Homo sapiens, UniProt P41970 1-407)
# T6 sequence: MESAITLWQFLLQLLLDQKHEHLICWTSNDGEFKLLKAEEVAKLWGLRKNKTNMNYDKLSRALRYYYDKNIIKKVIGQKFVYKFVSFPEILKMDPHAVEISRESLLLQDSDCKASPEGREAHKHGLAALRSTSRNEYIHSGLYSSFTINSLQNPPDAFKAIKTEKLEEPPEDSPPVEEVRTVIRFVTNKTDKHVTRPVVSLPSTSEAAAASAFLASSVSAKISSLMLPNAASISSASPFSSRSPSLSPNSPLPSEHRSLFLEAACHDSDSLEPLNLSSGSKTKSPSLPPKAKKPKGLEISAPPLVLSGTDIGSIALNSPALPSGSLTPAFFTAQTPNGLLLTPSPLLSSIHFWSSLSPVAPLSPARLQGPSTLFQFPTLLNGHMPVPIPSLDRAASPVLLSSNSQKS
# Method in brief: as §1
# Sequence of SPIB (Q01892 whole entry): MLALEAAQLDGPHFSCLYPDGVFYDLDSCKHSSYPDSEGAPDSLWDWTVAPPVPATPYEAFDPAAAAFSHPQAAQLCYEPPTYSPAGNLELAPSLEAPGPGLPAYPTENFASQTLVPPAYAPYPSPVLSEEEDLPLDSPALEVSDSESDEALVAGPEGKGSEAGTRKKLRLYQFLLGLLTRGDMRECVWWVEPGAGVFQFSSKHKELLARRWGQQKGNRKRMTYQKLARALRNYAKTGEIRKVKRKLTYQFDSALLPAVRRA
# Sequence of ELF1 (P32519 whole entry): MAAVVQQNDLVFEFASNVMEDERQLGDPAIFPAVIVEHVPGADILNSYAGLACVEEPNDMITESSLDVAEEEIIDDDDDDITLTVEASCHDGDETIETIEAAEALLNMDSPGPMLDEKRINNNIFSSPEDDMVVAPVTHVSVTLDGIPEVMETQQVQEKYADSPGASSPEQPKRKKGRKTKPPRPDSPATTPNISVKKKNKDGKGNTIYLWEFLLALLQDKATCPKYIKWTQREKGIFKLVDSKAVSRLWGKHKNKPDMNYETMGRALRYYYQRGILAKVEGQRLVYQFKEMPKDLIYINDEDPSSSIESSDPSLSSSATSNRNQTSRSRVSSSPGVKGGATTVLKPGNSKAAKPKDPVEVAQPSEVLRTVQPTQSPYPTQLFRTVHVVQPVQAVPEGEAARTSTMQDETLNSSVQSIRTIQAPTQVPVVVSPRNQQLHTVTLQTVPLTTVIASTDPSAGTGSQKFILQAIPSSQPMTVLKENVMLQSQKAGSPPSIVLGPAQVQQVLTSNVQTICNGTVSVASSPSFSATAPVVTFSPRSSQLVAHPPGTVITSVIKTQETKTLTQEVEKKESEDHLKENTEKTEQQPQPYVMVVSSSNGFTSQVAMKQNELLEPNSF
Sequence,binding signal [1],binding signal [2],binding signal [3],binding signal [4],binding signal [5],binding signal [6],binding signal [7],binding signal [8],binding signal [9]
TGACCG,"1.62 fold enrichment (6-mer frequency, TF over GST control)","1.48 fold enrichment (6-mer frequency, TF over GST control)","1.59 fold enrichment (6-mer frequency, TF over GST control)","1.55 fold enrichment (6-mer frequency, TF over GST control)","1.53 fold enrichment (6-mer frequency, TF over GST control)","1.53 fold enrichment (6-mer frequency, TF over GST control)","1.52 fold enrichment (6-mer frequency, TF over GST control)","1.44 fold enrichment (6-mer frequency, TF over GST control)","1.47 fold enrichment (6-mer frequency, TF over GST control)"
CTGGTT,"1.36 fold enrichment (6-mer frequency, TF over GST control)","1.3 fold enrichment (6-mer frequency, TF over GST control)","1.2 fold enrichment (6-mer frequency, TF over GST control)","1.31 fold enrichment (6-mer frequency, TF over GST control)","1.31 fold enrichment (6-mer frequency, TF over GST control)","1.18 fold enrichment (6-mer frequency, TF over GST control)","1.45 fold enrichment (6-mer frequency, TF over GST control)","1.24 fold enrichment (6-mer frequency, TF over GST control)","1.21 fold enrichment (6-mer frequency, TF over GST control)"
ATCTTC,"1.68 fold enrichment (6-mer frequency, TF over GST control)","1.52 fold enrichment (6-mer frequency, TF over GST control)","1.48 fold enrichment (6-mer frequency, TF over GST control)","1.51 fold enrichment (6-mer frequency, TF over GST control)","1.64 fold enrichment (6-mer frequency, TF over GST control)","1.46 fold enrichment (6-mer frequency, TF over GST control)","1.52 fold enrichment (6-mer frequency, TF over GST control)","1.6 fold enrichment (6-mer frequency, TF over GST control)","1.59 fold enrichment (6-mer frequency, TF over GST control)"
ACATTA,"1.17 fold enrichment (6-mer frequency, TF over GST control)","1.16 fold enrichment (6-mer frequency, TF over GST control)","1.17 fold enrichment (6-mer frequency, TF over GST control)","1.08 fold enrichment (6-mer frequency, TF over GST control)","1.19 fold enrichment (6-mer frequency, TF over GST control)","1.17 fold enrichment (6-mer frequency, TF over GST control)","1.06 fold enrichment (6-mer frequency, TF over GST control)","1.2 fold enrichment (6-mer frequency, TF over GST control)","1.08 fold enrichment (6-mer frequency, TF over GST control)"
CTACTT,"1.85 fold enrichment (6-mer frequency, TF over GST control)","1.77 fold enrichment (6-mer frequency, TF over GST control)","1.72 fold enrichment (6-mer frequency, TF over GST control)","1.96 fold enrichment (6-mer frequency, TF over GST control)","1.85 fold enrichment (6-mer frequency, TF over GST control)","1.92 fold enrichment (6-mer frequency, TF over GST control)","2.05 fold enrichment (6-mer frequency, TF over GST control)","1.96 fold enrichment (6-mer frequency, TF over GST control)","1.88 fold enrichment (6-mer frequency, TF over GST control)"
GTTTCG,"1.28 fold enrichment (6-mer frequency, TF over GST control)","1.22 fold enrichment (6-mer frequency, TF over GST control)","1.22 fold enrichment (6-mer frequency, TF over GST control)","1.25 fold enrichment (6-mer frequency, TF over GST control)","1.27 fold enrichment (6-mer frequency, TF over GST control)","1.33 fold enrichment (6-mer frequency, TF over GST control)","1.25 fold enrichment (6-mer frequency, TF over GST control)","1.23 fold enrichment (6-mer frequency, TF over GST control)","1.15 fold enrichment (6-mer frequency, TF over GST control)"
GCACTT,"1.61 fold enrichment (6-mer frequency, TF over GST control)","2 fold enrichment (6-mer frequency, TF over GST control)","1.87 fold enrichment (6-mer frequency, TF over GST control)","1.93 fold enrichment (6-mer frequency, TF over GST control)","1.77 fold enrichment (6-mer frequency, TF over GST control)","1.79 fold enrichment (6-mer frequency, TF over GST control)","2.23 fold enrichment (6-mer frequency, TF over GST control)","1.7 fold enrichment (6-mer frequency, TF over GST control)","1.99 fold enrichment (6-mer frequency, TF over GST control)"

# From publication PMC7862700, “An all-to-all approach to the identification of sequence-specific readers for epigenetic DNA modifications on cytosine”
